Screens (PubChem)
A selection: hits, their analogues and other compounds. The true share with any hit is near 19%.
DT40 TDP1 no CPT: qHTS for Inhibitors of human tyrosyl-DNA phosphodiesterase 1 (TDP1): qHTS in cells in absence of CPT; DT40 Tdp1-/- hTDP1 cells, no CPT, ATP luminescence, 48 h; Potency, µM (series often up to 46.2 µM), inactives show at the highest dose activity change, negative = growth inhibition, usual class: inhibitors; 15% of 420,000 active; AID 686978, 2013; also: potency is read from the fitted curve at half-maximal effect; nearly all actives have a fitted effect of over 55% in size
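DT40 Tdp1-/-;hTDP1 cells, no CPT (DMSO vehicle only), 400 cells/well; compounds pin-transferred; ≥48 hr, 37 °C; CellTiter-Glo 30 min RT dark, luminescence read.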
TDP1 cell CPT: growth inhibition of DT40 Tdp1-/-;hTDP1 cells with camptothecin (screen for TDP1 inhibitors); chicken DT40 Tdp1-/-;hTDP1 cells + 20 nM CPT, ATP luminescence, 48 h; Potency, µM (series often up to 46.2 µM), inactives show at the highest dose activity change, negative = growth inhibition, usual class: inhibitors; 12% of 420,000 active; AID 686979; also: potency is read from the fitted curve at half-maximal effect; nearly all actives have a fitted effect of over 55% in size
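Chicken DT40 Tdp1-/- cells complemented with human TDP1, 400 cells/well, exposed to compounds plus 20 nM camptothecin for at least 48 h at 37 C; viability read as ATP content by CellTiter-Glo luminescence.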
HT1080 IDH1KD tx: toxicity to HT-1080 IDH1 knockdown cells (counter line); HT-1080 IDH1 knockdown viability, ATP luminescence, 48 h; Potency, µM (series often up to 46.1 µM), without a hit: at the highest dose activity, negative = toxicity, hits mostly cytotoxic; 2% of 360,000 active;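 also: potency is read from the fitted curve at half-maximal effect; 0% = DMSO wells and -100% = cell-free medium wells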
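Viability of IDH1-knockdown HT-1080 fibrosarcoma cells was assessed by CellTiter-Glo after 48 h at 37 °C with titrated compound; concentration-effect curves were classified by fit quality and response size.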
IL1B secr inh: inhibitors of inflammasome signaling (IL-1 beta secretion) | AID 743279 | activity change, % at 57.5 µM | THP-1 LPS/ATP IL-1B secretion, AlphaLISA, 16 h; hits give low values | 4.7% of 360,000 active; in the data active = activity change below about -50%; inconclusive = mostly about -30% to -49%
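THP-1 cells pretreated 1 hr with compounds (up to 57.5 uM final), then stimulated with LPS (250 ng/mL final) plus ATP (1.25 mM final); secreted IL-1B measured by AlphaLISA after 16 hr, decreased signal indicating inhibition.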
HT1080NT lethal: kills 2HG-producing HT-1080-NT fibrosarcoma cells. HT-1080-NT fibrosarcoma viability, CellTiter-Glo ATP luminescence, 48 h. Potency, µM (highest dose often 46.1 µM), without a hit: at the top dose activity, negative = less viability, actives largely listed as cytotoxic. 1.6% of 360,000 active. AID 686970;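 also: NT is the 2HG producing partner of a matched IDH1 knockdown line; potency is read from the fitted curve at half-maximal effect; 0% = DMSO-treated cells and -100% = media-only wells without cells; nearly all actives have a fitted effect of over 55% in size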
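Fibrosarcoma NT cells, 750 per well in 5% FBS RPMI, were exposed to compound for 48 hours. Viability: CellTiter-Glo luminescence.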
ELG1 repair inh: blocks ELG1-dependent DNA repair in HEK293T cells. HEK293T ELG1-luciferase reporter, luminescence, 16 h; DNA damage induced by 5-fluorouridine. Potency, µM (titrated, usually from 46.1 µM), inactives show top-dose activity change, negative = inhibition, hits mostly inhibitors. 2.3% of 330,000 active; also: potency is read from the fitted curve at half-maximal effect; nearly all actives have a fitted effect of over 55% in size
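HEK293T cells expressing luciferase-tagged ELG1 (2,000/well) received 5-Fluorouridine plus compound or DMSO for 16 hr at 37 °C. Luciferase was read by ONE-Glo luminescence after 30 min at room temperature.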
* marks the source's active call; other numbers are inactive results; ? = inconclusive; nt = not tested or not shown; ! = not confirmed by another sample; [ ] = another dose, or the depositor's remark. Unless noted, calls follow the shape of the dose curve; as a rule, active = well fitted curve in the direction sought with a large enough effect; inconclusive = small, poorly fitted or top-dose-only effect, or another doubt; inactive = no such curve, though single readings can be large; an effect the other way counts as inactive or inconclusive. Unless noted, % is scaled to controls: 0 for no effect and ±100 for the full control effect.

SMILES	DT40 TDP1 no CPT	TDP1 cell CPT	HT1080 IDH1KD tx	IL1B secr inh	HT1080NT lethal	ELG1 repair inh
Cc1ccc(C)c(NC(=O)CC2NCCNC2=O)c1 (stereo unspecified)	6%	-4%	nt	nt	nt	nt
O=C(Oc1cccc2c(O)cccc12)c1ccco1	12µM*	21µM*	-22%	26	-7%	nt
O=C(c1cc2ccccc2o1)N1CCN(S(=O)(=O)/C=C/c2ccccc2)CC1	?	?	-9%	-14	-15%	-5%
CCOc1ccc2nc(NC(=O)c3ccco3)sc2c1	?	?	18µM*	-22	21µM*	?
c1ccc(CCNc2ccccn2)nc1	2%	0%	0%	14	1%	nt
CN1CCN(S(=O)(=O)c2ccc(-c3noc(C4CCN(S(C)(=O)=O)CC4)n3)cc2)CC1	-11%	-7%	9%	20	11%	-2%
COc1ccc(CCNC(=O)C2CCN(c3nc4ccccc4nc3C(F)(F)F)CC2)cc1OC	18µM*	23µM*	nt	nt	nt	nt
Oc1c(N=Nc2nn[nH]n2)ccc2ccccc12	16µM*	16µM*	?	103	?	nt
CCOC(=O)CSc1nc2cc(C)cc(C)c2cc1C#N	?	-23%	6%	0	14%	29%
CC(C)(C)NC(=O)C(c1ccc(F)cc1)N(C(=O)CCC(=O)Nc1ccccn1)C1CCCC1 (stereo unspecified)	-23%	-20%	12%	-14	7%	-3%
COc1cc(-c2ccc(N3C(c4ccsc4)=Cc4ccc(F)cc4C3c3c[nH]c4ccc(C#N)cc34)cc2)cc(OC)c1OC (stereo unspecified)	?	?	0%	6	-1%	nt
Cc1ccc(NC(=O)COC(=O)C2CC(=O)N(Cc3ccccc3)C2)cc1S(=O)(=O)N(C)C (stereo unspecified)	1%	15%	16%	13	21%	-5%
COCCNCC(=O)N1CCCCCC1	-1%	10%	11%	1	23%	-16%
CC1CCN(C(=O)c2nc[nH]c2C(=O)N2CCC(C)CC2)CC1	17%	2%	4%	-5	14%	5%
CCCCN(C(=O)C1CCCC1)c1c(N)n(CCC)c(=O)[nH]c1=O	-3%	4%	3%	2	0%	2%
Cc1cc(C)cc(OCC(=O)NCC2(N3CCOCC3)CCCCC2)c1	26µM*	?	nt	nt	nt	nt
CC(C)c1ccccc1NC(=S)NC(C)c1ccccc1 (stereo unspecified)	16µM*	?	-26%	-10	0%	-2%
O=c1[nH]c(CN2CCCC2)nc2sc3c(c12)CCC3	-1%	-28%	0%	-2	0%	8%
Cc1cccc(N2CCN(C(=S)Nc3ccc4nc5n(c(=O)c4c3)CCCCC5)CC2)c1C	21µM*	?	-6%	8	-6%	17%
Cc1cc(C)c(S(=O)(=O)N2CCC3(CC2)OCCN3S(=O)(=O)c2cccs2)c(C)c1	23µM*	?	-22%	-10	-8%	?
COc1cc(/C=N/n2c(-c3ccccc3)n[nH]c2=S)ccc1O	-13%	1%	2%	81	5%	?
Cc1cccc(-c2cc3nc4c(c(NCc5ccco5)n3n2)CCCC4)c1	?	?	?	-98*	?	?
NNC(=O)c1sccc1OCc1ccc(F)cc1	?	7%	2%	32	3%	11%
CC1CC(C)CN(c2ccc([N+](=O)[O-])nc2)C1 (stereo unspecified)	-6%	8%	19%	-9	5%	?
Cc1cc(=O)c2cc(Br)ccc2n1CC(=O)NCc1ccccc1	?	?	3%	-29	-3%	-14%
SMILES	DT40 TDP1 no CPT	TDP1 cell CPT	HT1080 IDH1KD tx	IL1B secr inh	HT1080NT lethal	ELG1 repair inh
CC(C)N(Cc1ccccc1)C(=O)CN1C(=O)COc2ccc(S(=O)(=O)NC3CCCC3)cc21	23µM*!	26µM*	-17%	?	-2%	-4%
COCCN1C(=O)N[C@@H](c2ccco2)C(C(=O)OC)=C1C	2%	3%	-10%	0	-1%	nt
Cc1ccsc1CN(C(=O)c1oc2ccccc2c1C)C1CCS(=O)(=O)C1 (stereo unspecified)	5.2µM*	8.2µM*	nt	nt	nt	nt
O=S(=O)(c1cccc(F)c1)N1CCCN(c2ccc(C(F)(F)F)cn2)CC1	-4%	0%	-2%	?	-7%	?
CCCCOCCCNC(=O)C[C@@H]1C[C@@]2(C(=O)OCC)CCCC=C2N(CCc2ccc(OC)c(OC)c2)C1=O	?	21µM*	-8%	-7	0%	nt
COC(=O)c1ccc(NC(=O)c2ccccc2NS(C)(=O)=O)cc1	?	?	-9%	23	-18%	19%
Cc1ccc(NC(=O)c2cc(S(=O)(=O)N3CCc4ccccc43)cn2C)cc1C	?	?	-12%	-20	?	-10%
C/C(=N\Nc1cc(Cl)nc(C)n1)c1ccccc1	-21%	?	1%	-16	4%	?
CCCN(C(=O)C(=O)Nc1ccc2nc3n(c(=O)c2c1)CCCCC3)c1ccc(OCC)cc1	13µM*	13µM*	4%	0	16%	?
COc1ccc(C2/C=C\CN(C(=O)CC(C)(C)C)CC(=O)N2Cc2ccc(F)cc2)cc1 (stereo unspecified)	?	?	-6%	7	0%	?
COc1ccc(S(=O)(=O)N2CCN(c3nc(-c4cccs4)nc4ccccc34)CC2)cc1OC	?	-23%	nt	nt	nt	nt
O=C(Cc1c(Cl)cccc1Cl)Nc1cccc(S(=O)(=O)N2CCOCC2)c1	-25%	3%	15%	-5	10%	-14%
O=P(O)(O)OP(=O)(O)OP(=O)(O)O	-14%	-18%	nt	nt	nt	nt
O=C(CSc1nc2ccccc2o1)N/N=C/c1ccc(O)c(O)c1	21µM*	18µM*	-12%	28	-10%	?
O=C(c1cccnc1)N1N=C(c2cccs2)CC1c1ccc(F)cc1 (stereo unspecified)	-22%	6%	4%	8	2%	-12%
Cc1nc(NS(=O)(=O)c2ccccc2)sc1C(=O)N/N=C/c1ccccc1	-10%	-6%	-5%	14	0%	8%
CC1(C)CC(=O)c2cc(C(=O)Nc3ccccc3Cl)c(=O)n(-c3ccc(Cl)cc3)c2C1	?	-17%	nt	nt	nt	nt
COC(=O)C1=C(C(=O)OC)SC(=C2C(=S)C(C)(C)N(C(=O)CC(C)C)c3ccccc32)S1	?	26µM*	-2%	?	-5%	?
O=S(=O)(c1ccc(Cl)cc1)N1CCN=C1SCc1cccc(Cl)c1	?	?	-15%	16	-10%	3%
COC(=O)C1=C(C)NC(=S)NC1c1ccc(-c2cc(Cl)ccc2Cl)o1 (stereo unspecified)	5.8µM*	6.5µM*	?	33	?	?
CNc1ccccc(-c2ccc3ccccc3n2)c1=O	23µM*	?	-6%	-3	-7%	?
